Bioassay records as filed in PubChem.
TLR9-MyD88 inh: blocks human TLR9 binding to MyD88 | Q9NR96+Q99836 | CHO BLA complementation TLR9-MyD88, CCF4 FRET ratio | inhibition, % at 4.98 µM | 340,000 tested, 0.21% active | AID 504734;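 active = inhibition above the mean over all tested compounds plus 3 SD, cut at about 21% in these data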;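 note: 0% = DMSO only wells and 100% = clavulanate BLA inhibitor control wells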
Rtt109 HAT inh: C. albicans Rtt109 histone acetyltransferase inhibition | Q5AAJ8 | purified Rtt109/Vps75, ThioGlo CoA-SH fluorescence, 4 h | inhibition, % at 34.9 µM | 330,000 tested, 0.16% active | AID 540336;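 active = inhibition of at least 50% in every replicate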
HTR2A ag: activates the mouse 5-HT2A serotonin receptor; P35363; CHO-K1 mHTR2A beta-arrestin complementation, luminescence; percent of 30 µM serotonin response; activation, % at 7.6 µM; 360,000 tested, 0.66% active; AID 624169;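 active = activation above a run cutoff, the mean activation of all tested compounds plus 3 SD, cut at about 14% in these data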;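 note: 0% = plate median of compound wells and 100% = 30 µM serotonin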
NOD2-RIPK2 inh: blocks binding of human NOD2 to RIPK2. O43353. CHO BLA complementation NOD2-RIPK2, CCF4 ratio. inhibition, % at 4.98 µM. 360,000 tested, 0.38% active. AID 624267; in the data active = inhibition above about 21%;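 note: 0% = vehicle only and 100% = reference blocker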
Target sequence (O43353 whole entry, looked up): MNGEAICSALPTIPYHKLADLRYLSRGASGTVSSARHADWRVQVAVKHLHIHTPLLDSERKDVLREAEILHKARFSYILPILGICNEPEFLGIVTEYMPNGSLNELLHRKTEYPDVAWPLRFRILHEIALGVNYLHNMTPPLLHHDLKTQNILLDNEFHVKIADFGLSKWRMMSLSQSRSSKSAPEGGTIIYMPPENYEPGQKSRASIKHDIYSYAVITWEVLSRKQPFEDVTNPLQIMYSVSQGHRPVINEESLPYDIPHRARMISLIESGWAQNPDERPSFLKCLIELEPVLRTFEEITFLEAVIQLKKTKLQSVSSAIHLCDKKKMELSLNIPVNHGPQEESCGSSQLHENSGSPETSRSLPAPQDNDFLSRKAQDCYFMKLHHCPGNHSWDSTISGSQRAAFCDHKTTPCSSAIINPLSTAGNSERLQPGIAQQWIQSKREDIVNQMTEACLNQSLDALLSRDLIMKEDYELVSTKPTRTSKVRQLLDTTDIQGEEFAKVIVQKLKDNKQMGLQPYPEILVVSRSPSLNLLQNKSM
LANA-H2B inh: blocks KSHV LANA binding to histone H2A/H2B; Q9QR71; cell-free LANA-H2A/H2B peptide, fluorescence polarization; inhibition, % (concentration not given with the values); 320,000 tested, 0.6% active; in the data active = inhibition mostly above about 10%, no sharp cut-off; inactive = mostly below about 6.7%
TLR4 MyD88 comp: inhibitors of human TLR4-MyD88 binding; AID 861; inhibition, % at 8.4 µM; 200,000 tested, 0.18% active; O00206+Q99836; HeLa CL3-4 TLR4/MyD88 BLA complementation, FRET ratio; in the data active = inhibition above about 25%;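 note: 0% = vehicle and 100% = reference inhibitor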
MOR ag counter: counter-screen for mouse HTR2A agonists: human mu opioid receptor agonists; shares compounds with HTR2A ag; U2OS OPRM1 beta-arrestin PathHunter, luminescence; DMSO 0%, DAMGO 9.3 µM 100%; activation, % at 9.3 µM; 2,300 tested, 5.3% active; AID 624380;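 active = mean activation above the mean of DMSO-only wells plus 3 SD, cut at about 0.5% in these data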
m5-HT2A ag conf: mouse HTR2A agonism confirmed. shares compounds with HTR2A ag. CHO-K1 PathHunter beta-arrestin recruitment, luminescence; DMSO 0%, 30 µM serotonin 100%. activation, % at 7.6 µM. 2,300 tested, 19% active. AID 624381;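 active = mean activation across triplicates above the hit threshold derived in the original primary screen, cut at about 15% in these data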
Numbers without * were called inactive; . = no result shown. Rows were chosen to be rich in hits. Some 1.8% of all compounds tested hit in one or more screens of this group.

SMILES | TLR9-MyD88 inh | Rtt109 HAT inh | HTR2A ag | NOD2-RIPK2 inh | LANA-H2B inh | TLR4 MyD88 comp | MOR ag counter | m5-HT2A ag conf
COc1ccc(CCNC(=O)c2cccc(S(=O)(=O)N3CCOCC3)c2)cc1OC | -0.2 | 1.6 | 15.9* | -6.1 | -3.7 | . | -0.4 | -1.3
CCCCC(=O)Nc1cc2nn(-c3ccc(OC)cc3)nc2cc1C | -6.6 | -7.9 | 15.0* | 3.6 | 2.4 | -5.6 | -0.1 | -1.9
COc1cc(NC(=O)COc2ccc3c(C)cc(=O)oc3c2C)cc(OC)c1OC | -1.7 | -2.8 | -1.9 | 18.5 | 0.8 | . | . | .
Cc1ccc(C)c(NC(=O)c2ccc[n+](Cc3ccc([N+](=O)[O-])cc3)c2)c1 | 6.1 | 11.5 | 15.2* | -2.9 | 2.8 | -6.5 | -0.7 | -3.4
CCC(=O)Nc1ccc(SC#N)cc1C | -1.1 | 5.8 | 6.4 | 1.6 | 3.3 | 0.0 | . | .
Cc1ccc(S(=O)(=O)N2CCCCC2)cc1NC(=O)Cn1cnnn1 | 6.0 | -1.4 | -2.7 | -19.8 | 0.5 | . | . | .
CC(C)[C@@H]1Cc2[nH]n(C)c(=O)c2[C@H](c2ccc(F)cc2)O1 | . | . | 4.0 | -4.1 | . | . | . | .
OCC[C@@H]1C[C@H](O)[C@@H](O)[C@@]2(OCCCc3cc(C(F)(F)F)ccc32)O1 | . | . | 14.7* | -6.1 | . | . | -0.3 | 6.9
CN(c1ccccc1C(=O)Nc1ccccc1C(=O)NCc1ccco1)S(C)(=O)=O | -7.6 | -0.4 | 14.4* | -2.6 | -3.0 | 13.3 | -0.6 | -4.9
Nc1c(C(=O)Nc2cccc(F)c2)nnn1-c1ccc2c(c1)OCCO2 | 3.5 | 2.2 | 15.0* | -4.2 | -0.6 | . | -0.1 | -0.1
CCNC(=O)C1(C)CCCN(C(=O)c2cccnc2Oc2ccccc2)C1 (stereo unspecified) | . | . | 1.0 | -2.5 | . | . | . | .
CCc1nc2c(OCc3ccccc3)cccn2c1N(C)C(=O)c1ccc2c(c1)OCO2 | . | . | 14.5* | -4.8 | . | . | -0.4 | -6.2
CCN(C(=O)CSc1n[nH]c(N)n1)C1CCCCC1 | -1.4 | 14.1 | 16.8* | 3.4 | 2.4 | . | -0.7 | -4.7
Cc1cc(=O)[nH]c(SCc2cccc3ccccc23)n1 | 2.3 | 8.5 | 2.3 | -9.0 | 2.1 | . | . | .
COc1ccc(C(=O)c2ccccc2)c(O)c1 | -6.5 | 10.7 | 1.3 | -7.4 | 0.2 | -8.3 | . | .
COc1cccc(-n2c(SCC(=O)N3CCCCC3)nc3c([nH]c4ccccc43)c2=O)c1 | -9.8 | -10.7 | 20.8* | -3.1 | -1.5 | -7.3 | -0.6 | -3.6
COc1ccc2cc(/C=N/NC(=O)CN(c3ccccc3C)S(=O)(=O)c3ccccc3)c(Cl)nc2c1 | -6.5 | -5.4 | 15.7* | 7.2 | -9.1 | 2.8 | -0.5 | -4.2
O=C(O)CCC(=O)NNC(=O)c1cccc(Cl)c1 | -2.1 | 0.9 | 0.7 | 0.3 | -0.5 | -7.2 | . | .
CC(C)C[C@@H](CN1CCC[C@H]1CN1C(=O)C(=O)NC[C@@H]1Cc1ccccc1)N1C[C@H](Cc2ccc(O)cc2)N(CC2CCCCC2)C(=O)C1=O | . | . | 15.0* | -8.8 | . | . | -0.5 | -2.7
Cc1cccc2sc(NNC(=O)C3=COCCO3)nc12 | -21.8 | 0.9 | 16.8* | -6.4 | 4.4 | -6.3 | -0.4 | -0.9
CN(C)CCN1CCN(C(c2ccnc3ccccc23)c2nnnn2-c2ccc3c(c2)OCCO3)CC1 (stereo unspecified) | . | . | 5.2 | -2.1 | . | . | . | .
CN(C)/N=C1\C(=O)N(CN2CCN(c3ccccc3)CC2)c2ccccc21 | -17.0 | 4.5 | 21.8* | -2.5 | -1.5 | . | -0.6 | 12.1
CCC1=C(OC(=O)N(CC)CC)N2C(=O)OC(=NCC3CC3)[C@]2(C)[C@H]2C1=CC[C@H]1C(=O)N(CC)C(=O)[C@H]12 | 1.2 | -7.7 | 16.3* | -1.6 | 3.5 | . | -0.3 | 0.3
COc1ccc(CNC(=O)NC2CCCCC2)cc1 | -9.2 | 4.9 | 1.1 | -3.9 | -1.5 | -1.8 | . | .
CC(C)(C)OC(=O)N1CCC(NC(=O)c2nc[nH]c2C(=O)NCC(=O)OCc2ccccc2)CC1 | -15.9 | 12.2 | 21.4* | -9.5 | -2.1 | . | -0.3 | -1.1
SMILES | TLR9-MyD88 inh | Rtt109 HAT inh | HTR2A ag | NOD2-RIPK2 inh | LANA-H2B inh | TLR4 MyD88 comp | MOR ag counter | m5-HT2A ag conf
O=C(/C=C/[C@H]1O[C@@H](n2cnc3c(NC(=O)c4ccccc4)ncnc32)[C@H](O)[C@@H]1O)N[C@@H](CO)Cc1c[nH]c2ccccc12 | . | . | 1.4 | 2.5 | . | . | . | .
CC(C)(C)SC(=O)CC1NS(=O)(=O)OC2CCCCC12 (stereo unspecified) | -3.1 | -6.2 | 23.2* | -7.5 | -2.4 | . | -0.5 | -4.0
CN(C)S(=O)(=O)c1ccc(NC(=O)Cn2nc(-c3ccc4c(c3)OCCO4)ccc2=O)cc1 | -3.8 | -4.4 | 14.7* | -2.8 | . | . | -0.5 | -6.1
CCC1COC(c2cccn2Cc2ccc(Cl)cc2)=N1 (stereo unspecified) | 6.4 | . | 3.4 | 12.1 | -6.4 | -6.3 | . | .
Nc1c(C(=O)NCc2ccc(Cl)cc2)sc2nc3c(c(C(F)(F)F)c12)CCC3 | 7.2 | 25.5 | 0.9 | -11.1 | -0.4 | 11.4 | . | .
O=C(NCCO)/C(=C\c1cccs1)NC(=O)c1cccs1 | 3.6 | -5.9 | 23.7* | 2.2 | -9.4 | 16.1 | -0.3 | -2.3
CC(C)(C)n1nnnc1C(c1cc2ccccc2o1)N(CCC#N)Cc1ccccc1 (stereo unspecified) | . | . | 42.0* | -3.7 | . | . | -0.6 | -6.3
CCC1CCCCN1CCCNC(=O)c1ccc2c(c1)N(Cc1ccc(F)cc1)C(=O)c1ccccc1S2=O (stereo unspecified) | -2.0 | . | -13.3 | 1.9 | -4.2 | . | . | .
O=C(O)/C=C\C(=O)Nc1ccc(N2CCN(c3cccc(Cl)c3)CC2)cc1 | 4.5 | 0.7 | 16.8* | 8.8 | -1.1 | -3.4 | -0.7 | -5.0
CCOC1CCCc2oc(-c3ccc(OC)cc3)c(C(=O)NCCCCO)c21 (stereo unspecified) | . | . | 2.0 | -10.4 | . | . | . | .
CCN(CC)C(=O)CSc1nc(-c2cccs2)cc(-c2cccs2)c1C#N | -7.1 | -6.4 | -1.4 | -7.5 | 0.0 | 13.9 | . | .
Cc1ccccc1CNC(=O)C(C)Sc1ccccc1 (stereo unspecified) | -7.7 | . | -6.5 | -7.5 | . | . | . | .
Cc1cc(C(=O)N2CCC2(C)C(=O)O)nn1C(C)(C)C (stereo unspecified) | . | . | 0.6 | -0.8 | . | . | . | .
COc1ccccc1CNC(=O)c1n[nH]c2ccccc12 | -5.9 | -14.1 | 19.0* | 1.9 | 1.4 | . | -0.3 | 2.2
